From ChEMBL document CHEMBL1201862, “PubChem BioAssay data set” (2004) come the findings set out here.

SMILES strings stand for the structures. Among all 400,000 compounds or so, about 2,100 (0.53%) were called active. Not shown: some 14% with an inconclusive outcome. How the calls were made is not given here. Shown is part of a subset that was picked to be rich in actives.

The target in the experiment is Ataxin-2 (Homo sapiens) (UniProt Q99700). The experiment in a line: qHTS for Inhibitors of ATXN expression. Type of experiment: functional.
Chain of Ataxin-2 (Homo sapiens) (Q99700 whole entry): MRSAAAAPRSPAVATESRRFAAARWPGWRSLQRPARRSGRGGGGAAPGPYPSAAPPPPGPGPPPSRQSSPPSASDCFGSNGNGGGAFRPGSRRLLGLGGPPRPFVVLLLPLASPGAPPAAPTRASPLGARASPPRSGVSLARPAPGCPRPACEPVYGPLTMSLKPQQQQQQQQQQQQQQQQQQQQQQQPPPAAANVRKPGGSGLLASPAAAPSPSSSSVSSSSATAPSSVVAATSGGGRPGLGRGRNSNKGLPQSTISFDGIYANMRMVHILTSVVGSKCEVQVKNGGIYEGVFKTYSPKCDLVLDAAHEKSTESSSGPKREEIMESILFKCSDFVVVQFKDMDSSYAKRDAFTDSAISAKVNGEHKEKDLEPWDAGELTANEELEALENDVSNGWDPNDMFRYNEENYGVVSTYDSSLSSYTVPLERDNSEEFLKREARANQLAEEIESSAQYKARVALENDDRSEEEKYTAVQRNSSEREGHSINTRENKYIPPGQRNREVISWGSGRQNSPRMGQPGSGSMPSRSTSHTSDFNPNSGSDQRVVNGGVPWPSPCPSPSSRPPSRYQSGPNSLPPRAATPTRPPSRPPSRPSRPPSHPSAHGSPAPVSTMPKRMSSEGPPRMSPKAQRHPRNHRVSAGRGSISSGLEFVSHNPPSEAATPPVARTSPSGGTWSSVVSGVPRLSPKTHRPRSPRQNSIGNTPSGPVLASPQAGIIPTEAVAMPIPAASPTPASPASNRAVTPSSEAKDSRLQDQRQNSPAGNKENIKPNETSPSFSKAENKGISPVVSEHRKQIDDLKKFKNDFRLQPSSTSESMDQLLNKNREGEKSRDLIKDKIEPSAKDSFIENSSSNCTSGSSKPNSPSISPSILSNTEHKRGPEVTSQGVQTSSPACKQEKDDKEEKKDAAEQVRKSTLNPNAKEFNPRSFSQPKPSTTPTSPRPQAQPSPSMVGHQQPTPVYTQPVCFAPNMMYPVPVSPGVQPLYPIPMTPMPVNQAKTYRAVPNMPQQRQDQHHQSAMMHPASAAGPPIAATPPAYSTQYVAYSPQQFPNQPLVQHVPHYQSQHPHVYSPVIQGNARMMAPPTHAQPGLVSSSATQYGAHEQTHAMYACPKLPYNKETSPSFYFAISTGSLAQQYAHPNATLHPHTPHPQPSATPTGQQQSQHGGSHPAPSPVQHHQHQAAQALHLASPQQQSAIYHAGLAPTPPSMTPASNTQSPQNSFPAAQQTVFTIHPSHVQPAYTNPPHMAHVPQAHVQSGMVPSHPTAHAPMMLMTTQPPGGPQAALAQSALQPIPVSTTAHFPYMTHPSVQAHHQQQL
Take `O=C(COC(=O)CCSc1ccccc1Cl)NCc1ccco1`: the Potency entry was “inactive”.
Turning to `CN(C)C(CN=C(S)Nc1cccc(Cl)c1)c1cccnc1` (configuration not stated), the Potency result is “inactive”.
`CC(C)C[C@H](NC(=O)c1[nH]cnc1C(=O)N[C@H](C)c1ccccc1)C(=O)OC(C)(C)C`: the Potency is 39.8 µM (active).
For the compound `Cc1cc(Oc2nc3c(C)cccn3c(=O)c2/C=C(\C#N)S(=O)(=O)c2ccccc2)ccc1Cl`, the Potency is 39.8 µM (active).
Turning to `CN1C(=O)c2ccc(NC(=O)c3ccc(Cl)cc3Cl)cc2C1=O`, the Potency result is “inactive”.
On to `Cn1cc(/C=N\O)nc2c(=O)n(-c3ccccc3)c(=O)nc1-2`, for which the Potency entry was “inactive”.
The result for `CCc1ccc(NC(=O)CCNS(=O)(=O)c2cccs2)cc1` reads “inactive”.
The result for `CCC(=C(c1ccc(OC)cc1)c1ccc(OC)cc1)c1cn(CC(O)CN(CCO)CCO)c2ccccc12` (configuration not stated) reads 39.8 µM (active).
The result for `COc1cc(/C=C(\C#N)c2nc3ccccc3n2C)cc(OC)c1O` reads “inactive”.
Turning to `COc1ccc(-c2nc3ccc(Cl)cn3c2Cc2cccc(F)c2)cc1OC`, the Potency is 39.8 µM (active).
The result for `CN1CCCN(C(=O)/C=C/c2ccc(Cl)cc2Cl)CC1` reads “inactive”; that for `CCN(CC)C(=O)c1cccc(NC(=O)c2cc(C3CC3)nc3c2cnn3C(C)C)c1`, “inactive”.
The result for `Cc1ccc2[nH]c(/C(C#N)=C/c3ccc(-c4ccccc4C(=O)O)o3)nc2c1` reads “inactive”.
For the compound `CCCCn1c(N)c(N(CC)C(=O)c2cc(OC)cc(OC)c2)c(=O)[nH]c1=O`, the Potency entry was “inactive”.
The result for `COc1cccc(C(=O)Nc2nnc(-c3ccc(Cl)cc3)o2)c1` reads 35.5 µM (active); that for `COc1ccc(Cl)cc1NC(=O)N1CCN(c2ccccc2OC)CC1`, “inactive”; that for `O=C1[C@H](Oc2ccccc2)[C@@H](c2ccccc2)N1c1ccncc1`, 28.2 µM (active).
The result for `Cc1c(CCC(=O)NC2CC2)c(=O)oc2c(C)c(O)ccc12` reads “inactive”; that for `COCCNC(=O)c1cc2c(=O)n3cccc(C)c3nc2n(Cc2ccncc2)c1=N`, “inactive”; that for `Cc1[nH]n(-c2ccccc2)c(=O)c1N=Nc1nccs1`, 39.8 µM (active).
The result for `C=CCn1nc([N+](=O)[O-])nc1Sc1cccc2cccnc12` reads 39.8 µM (active).
In the case of `C#Cc1cccc(Nc2nc(NC(C)C)nc3ccsc23)c1`, the Potency was 28.2 µM (active).
The result for `CCCC(=O)NC(c1ccc(OC)cc1)c1ccc2cccnc2c1O` (configuration not stated) reads “inactive”; that for `N#C/C(=C/c1ccc(-c2ccc(Br)cc2)o1)C(=O)NC1CCCCC1`, “inactive”.
The result for `Cc1nc2ccc(S(=O)(=O)Nc3ccc(-c4nc5cccnc5s4)cc3)cc2s1` reads “inactive”; that for `CSc1c(C#N)c(O)nc2c1CCc1ccccc1-2`, “inactive”.
With `CCn1cc2nc(SCc3cccc(OC)c3)n(Cc3ccc(Cl)cc3)c(=O)c2n1`, the Potency entry was “inactive”.
The result for `OCCCNCc1ccc(-c2ccccc2)cc1` reads “inactive”.
With `COc1cc(NC(=O)CN2CCN(S(=O)(=O)/C=C/c3ccccc3)CC2)cc(OC)c1OC`, the Potency result was “inactive”.
The result for `O=C(Nc1ccccc1)N(C1=NCCC1)c1ccccc1` reads “inactive”; that for `CCOC(=O)CS(=O)(=O)c1nc(-c2ccc(F)cc2)cc(C(F)(F)F)n1`, 31.6 µM (active).
Take `Cc1ccc(CNCc2c(C(=O)O)n(Cc3ccc(C)cc3)c3cc(C)ccc23)cc1`: the Potency was 22.4 µM (active).
`CN(C)/C=N/c1nc2ccccc2nc1N1CCCC1`: the Potency entry was “inactive”.
The result for `COC(=O)C1=C(C)N(Cc2ccccc2)C(NCCc2c[nH]c3ccccc23)=N[C@H]1c1cccc(C(F)(F)F)c1` reads 25.1 µM (active); that for `O=C1/C(=C/NCc2ccccn2)c2ccccc2C(=O)N1c1ccccc1`, “inactive”.
For the compound `CCOc1ccc(C2CC(c3c(O)oc4ccccc4c3=O)=NN2c2ccccc2)cc1OC` (configuration not stated), the Potency result is “inactive”.
In the case of `CCc1nnc(NS(=O)(=O)c2ccc(N/C=C/C(=O)c3ccc(C)cc3)cc2)s1`, the Potency result was “inactive”.
The result for `COc1cc(-c2oc3ccc(C)cc3c(=O)c2O)cc(OC)c1OC` reads “inactive”; that for `COc1ccc(C2c3ccc4ccccc4c3Oc3ncn(CCCO)c(=N)c32)cc1` (configuration not stated), 35.5 µM (active).
`Nc1cccn2c(-c3ccc(Cl)cc3)cnc12`: the Potency entry was “inactive”.
Consider `O=C(Nc1ccc(F)cc1)c1nc(S(=O)(=O)Cc2ccccc2)ncc1Cl`, for which the Potency was 25.1 µM (active).
The result for `Nc1[nH]cnc2c(C3OC(CO)C(O)C3O)cnc1-2` (configuration not stated) reads 0.299 µM (active); that for `O=C(Cc1ccccc1)NCc1nnc(S)n1-c1ccc(Br)cc1`, “inactive”; that for `CN(C)/C=N/c1c(Br)cc(Br)c2nonc12`, “inactive”.
The result for `CC1CCCCN1C(=O)COC(=O)c1cc(-c2cccs2)nn1-c1ccccc1` (configuration not stated) reads “inactive”; that for `CCN(CC)c1ccc(C(=C2C=CC(=[N+](CC)CC)C=C2)c2ccc(N(CC)CC)cc2)cc1`, 10 µM (active); that for `O=[N+]([O-])c1ccc(N(c2ccccc2)c2ccccc2)cc1`, “inactive”.
The result for `Cc1ccc2nc(-c3ccco3)c(CC3CCCCC3)n2c1` reads 22.4 µM (active).
In the case of `COc1ccc(-c2nc3c(-c4ccccc4)cnn3cc2C)cc1F`, the Potency result was “inactive”.
Turning to `CCOc1cc(C(=O)NC2=NCCS2)cc(OCC)c1OCC`, the Potency result is “inactive”.
The result for `O=C(C[n+]1ccc2c(c1)nnn2-c1ccccc1)c1ccc(Cl)cc1` reads “inactive”.
`CCc1ccc(/C=C(/C#N)c2nc(-c3ccc(C)cc3)cs2)cc1`: the Potency result was “inactive”.
The result for `Cn1c(-c2cc3ccc(OC(=O)C(C)(C)C)cc3oc2=O)nc2ccccc21` reads “inactive”; that for `CN1C/C(=C/c2ccccc2[N+](=O)[O-])C(=O)/C(=C\c2ccccc2[N+](=O)[O-])C1`, 2.99 µM (active); that for `CCCCCn1/c(=N/C(C)=O)c(C#N)cc2c(=O)n3ccccc3nc21`, “inactive”.
In the case of `COc1cc(C(=S)N2CCOCC2)ccc1OC(=O)c1ccc(Br)cc1`, the Potency entry was “inactive”.
The result for `CCOC(=O)c1cc2c(=O)n3ccccc3nc2n(CCCOC)/c1=N\C(=O)c1ccncc1` reads “inactive”; that for `O=C(CN1C(=O)c2ccc([N+](=O)[O-])cc2C1=O)NCc1ccco1`, “inactive”.
Consider `O=C(COC(=O)Cn1cnc2ccccc2c1=O)NCc1ccccc1Cl`, for which the Potency result is “inactive”.
The result for `Cc1ccc2c(Cl)cc(Cl)c(OCC(=O)OCC(=O)Nc3ccc(C#N)cc3)c2n1` reads “inactive”; that for `COCCn1/c(=N/C(=O)c2cc(-c3cccs3)nc3ccccc23)sc2cc(S(N)(=O)=O)ccc21`, “inactive”; that for `Cc1cc(C)c(CN2CCN(CCCn3cnc(C(=O)Nc4ccc(C)c(C)c4)n3)CC2)c(C)c1`, 35.5 µM (active).
